In PubChem BioAssay (NCATS):
Active and inactive are the calls of the source. Calls follow the shape of the dose curve; as a rule, active = well fitted activation curve with a large enough effect; inconclusive = small, poorly fitted or top-dose-only effect; inactive = flat fitted curve, though single readings scatter.

Assay: Cellular Toxicity (caspase-3) Mesangial (AID 660);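 also: combined caspase 3 and 7 activity read by Caspase-Glo luminescence; cells exposed to compound for 16 h before the caspase read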
Conditions: mesangial cells, normalized: DMSO 0%, 100 µM tamoxifen 100%; series mostly up to 91.7 µM
Excerpt: NIH Chemical Genomics Center [NCGC]
NIH Molecular Libraries Screening Centers Network [MLSCN]
National Institutes of Environmental Health Sciences [NIEHS]
National Toxicology Program [NTP]
We have developed a 1536-well cell-based assay for quantitative high throughput screening (qHTS) against a number of cell lines to determine in vitro caspase 3/7 of small molecules. This particular assay uses the mesangial cell line which is derived from normal human renal glomeruli.
NCGC Assay Protocol Summary:
The Caspase-Glo 3/7 assay (Promega) is a homogeneous method to measure caspase-3 and caspase-7 activities in cultured cells. The quantitation of caspase 3/7 activity is based on the cleavage of a peptide-aminoluciferin substrate. After caspase cleaves the substrate the free aminoluciferin is liberated and serves as the substrate of luciferase, which generates the light. The luminescent signal is proportional to amount of caspase 3/7 activity present.
Using the Caspase-Glo 3/7 assay, the amount of caspase 3/7 activity was measured in the mesangial cell line with complete culture medium following compound treatment for 16 hours. The assay was performed in opaque white 1536-well plates. In the screen, tamoxifen and doxorubicin were used as positive controls. Library compounds were measured for their ability to cause the activation of caspase 3/7 in the cell line, as reflected by an increase in luminescence signal, in a concentration-dependent manner. Data were normalized to the controls for basal activity (DMSO only) and 100% stimulation (100 uM tamoxifen). AC50 values were determined from concentration-response data modeled with the standard Hill equation.
qHTS protocol for caspase 3/7 assay in mesangial cell line
[Step] [Parameter] [Value] [Description]
1. Reagent; 5 uL; 1000 mesangial cells/well
2. Time; 5 hr; 37 °C incubation
4. Controls; 23 nL; Tamoxifen 0.23 uM to 100 uM & doxorubicin 7.0 pM to 100 uM
5. Time; 16 hr; 37 °C incubation
6. Reagent; 5 uL; Caspase-Glo 3/7 reagent
7. Time; 20 min; Room Temperature
8. Detection; Luminescence; Viewlux plate reader
Keywords: caspase 3/7, apoptosis, mesangial cell line, luminescence, NTPHTS, NTPHTS_NCGC, NIEHS, EPA, DSSTox, MLSMR, MLSCN, NIH Roadmap, qHTS, NCGC

| Compound | outcome |
| --- | --- |
| CCCCNC(=O)n1c(NC(=O)OC)nc2ccccc21 | inactive |
| COc1cc(-c2ccc(N)c(OC)c2)ccc1N | inactive |
| C=C(Cl)CSC(=S)N(CC)CC | inactive |
| CN(C)c1ccc(N=Nc2ccccc2)cc1 | inactive |
| C=CC(=O)OCCO | inactive |
| Clc1cccc(Cl)c1 | inactive |
| BrCCc1ccccc1 | inactive |
| ClP(Cl)(Cl)(Cl)Cl | inactive |
| O=C(Cc1ccccc1)OCc1ccccc1 | inactive |
| CCCCCc1cc(O)cc(O)c1 | inactive |
| O=S(=O)(Cl)c1ccccc1 | inactive |
| Nc1ccc(-c2ccc(N)cc2)cc1 | inactive |
| CC1CC(=O)O1 (stereo not given) | inactive |
| O=C(O)c1cccc(Cl)c1 | inactive |
| Nc1ccc(Cc2ccc(N)c(Cl)c2)cc1Cl | inactive |
| Cc1cc(-c2ccc(N)c(C)c2)ccc1N | inactive |
| Cc1ccc(N)c(N)c1 | inactive |
| C[N+](=O)[O-] | inactive |
| N#C/C(N)=C(/N)C#N | inactive |
| Nn1cnnc1 | inactive |

| Compound | outcome |
| --- | --- |
| Cc1cccc(C)c1N | inactive |
| N#CC(Br)Br | inactive |
| CCCCCCCCCCCOC(=O)c1ccccc1C(=O)OCCCCCCCCCCC | inactive |
| CC(C)(Cl)[N+](=O)[O-] | inactive |
| CCCCOC(C)=O | inactive |
| C=CCCl | inactive |
| Nc1ccc(-c2ccc(N)c(Cl)c2)cc1Cl | inactive |
| O=C(Cl)OCc1ccccc1 | inactive |
| BrCC(Br)C1CCC(Br)C(Br)C1 (stereo not given) | inactive |
| S=C1NCCN1 | inactive |
| CCOP(=S)(OCC)SCCSCC | inactive |
| O=[N+]([O-])c1cc(Cl)c(Cl)c(Cl)c1 | inactive |
| O=Cc1ccc(Cl)cc1Cl | inactive |
| Cc1ccc(N)c(C)c1 | inactive |
| [O-][Cl+]O | inactive |
| CCSC(=O)N1CCCCCC1 | inactive |
| Nc1cccc2ccccc12 | inactive |
| Cc1ccc(N)cc1N | inactive |
| Cl/C=C/CCl | inactive |
| Cc1ccc2c(C)cccc2c1 | inactive |
